Screens (PubChem BioAssay)
Pol beta inh: qHTS Assay for Inhibitors of DNA Polymerase Beta | P06746 | Pol beta primer extension/strand displacement, fluorescence kinetic | Potency, µM (highest dose often 114 µM), for inactives: top-dose activity change, negative = inhibition, usual class: inhibitors | 340,000 compounds, 1.3% hits; note: % is set by controls: 0 for no effect and ±100 for the full control effect
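Homogeneous kinetic assay of primer extension and strand displacement by 10 nM Pol beta, preincubated 15 min at room temperature with compound before 50 nM substrate (final) was added. Read at 0 and 10 min; four-parameter Hill fit.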
APEX1 inh: qHTS Assay for Inhibitors of the Human Apurinic/apyrimidinic Endonuclease 1 (APE1); recombinant APE1, TAMRA/BHQ-2 abasic DNA cleavage fluorescence; Potency, µM (top dose mostly 65.8 µM), for inactives: at the top dose activity change, negative = inhibition, usual class: inhibitors; DNA repair nuclease/redox regulator APEX1 (Homo sapiens), P27695; AID 2517, 2012; 350,000 compounds, 0.35% hits;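 note: plate controls were vehicle for no effect and reference inhibitor for full effect; nearly all actives have a fitted effect of over 55% in size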
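APE1 at 0.75 nM final was preincubated with compound 15 min at room temperature, then 50 nM double-stranded THF abasic-site substrate (5'-TAMRA/3'-BHQ-2) was added. Fluorescence (ex 525/em 598 nm) was read kinetically; third-minus-first read gave activity.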
Pol kappa inh: qHTS for Inhibitors of Polymerase Kappa | purified Pol kappa, fluorescent DNA synthesis assay, 10 min | Potency, µM (series often up to 107 µM), without a hit: at the top dose activity, negative = inhibition, most hits filed as inhibitors | 400,000 compounds, 0.53% hits | AID 588579, 2011; note: % is set by controls: 0 for no effect and ±100 for the full control effect
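10 nM Pol kappa was preincubated with compounds for 15 min at room temperature. Reaction started with 50 nM (final) substrate. Fluorescence read kinetically at 0 and 10 min.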
L3MBTL1 inh: qHTS Assay for the Inhibitors of L3MBTL1. Lethal(3)malignant brain tumor-like protein 1 (Homo sapiens), Q9Y468. AlphaScreen L3MBTL1–H3K9me1 peptide binding. Potency, µM (top dose mostly 57.1 µM), for the others: at the top dose activity, negative = inhibition, most hits filed as inhibitors. 230,000 compounds, 0.66% hits. AID 485360, 2010; note: % is set by controls: 0 for no effect and ±100 for the full control effect; nearly all actives have a fitted effect of over 60% in size
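First, the protein-peptide complex forms for 30 min at room temperature (L3MBTL1 50 nM, biotinylated H3K9me1 peptide 75 nM). Next, compounds are pin-transferred and incubated 30 min. Finally, AlphaScreen beads are added and read after 30 min.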
POLI inh: qHTS for Inhibitors of Polymerase Iota; DNA polymerase iota (Homo sapiens), Q9UNA4; Pol iota fluorescent replication assay, 10 min; Potency, µM (top dose mostly 115 µM), for the others: top-dose activity, negative = inhibition, hits mostly inhibitors; 390,000 compounds, 1% hits
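Pol iota at 10 nM preincubated 15 min with compounds at room temperature; reaction started with fluorescent substrate, 50 nM final. Fluorescence read kinetically at 0 and 10 min; buffer-only wells as negative control.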
Pol eta inh: qHTS for Inhibitors of Polymerase Eta. 390,000 compounds, 1.2% hits. DNA polymerase eta (Homo sapiens), Q9Y253. AID 588591, 2011. recombinant Pol eta, fluorescent DNA replication assay. Potency, µM (titrated, usually from 114 µM), for inactives: at the highest dose activity change, negative = inhibition, usual class: inhibitors; note: % is set by controls: 0 for no effect and ±100 for the full control effect
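Pol eta (10 nM) was preincubated with compounds for 15 min at room temperature, after which fluorescent replication substrate (50 nM final) was added to start the reaction. Fluorescence was read kinetically at 0 and 10 min.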
An asterisk follows results filed as active; ? = inconclusive; / = no result given; [ ] = another dose, or the depositor's remark. A selection: hits, their analogues and other compounds. The true share with any hit is near 2.5%. Calls come from the whole dose curve; as a rule, active = well fitted curve in the direction sought with a large enough effect; inconclusive = small, poorly fitted or top-dose-only effect, or another doubt; inactive = no such curve, though single readings can be large; an effect the other way counts as inactive or inconclusive. Potency is the fitted concentration of half-maximal effect.

SMILES | Pol beta inh | APEX1 inh | Pol kappa inh | L3MBTL1 inh | POLI inh | Pol eta inh
COC(=O)[C@H](Cc1ccccc1)NC(=O)C/C=C\[C@@H](C)[C@@H](CO)OC | / | 43%[12.4 µM] | / | / | / | /
COc1ccc(S(=O)(=O)N(Cc2ccccc2)c2ccccc2C(=O)Nc2ccccc2C(=O)NCc2ccco2)cc1 | 89µM* | 12% | -20% | -3% | -5% | -19%
O=S(=O)(Nc1nc(-c2sccc2Cl)cs1)c1cc(Cl)ccc1Cl | 32µM* | -1% | -19% | -2% | ? | ?
O=c1cc(-c2ccc(O)cc2)oc2c1ccc1ccccc12 | / | 0% | 11% | -7% | -18% | 56µM*
O=C(CCS(=O)(=O)c1ccccc1)Nc1ccc(Cl)cn1 | 32µM* | -5% | -17% | / | 17% | -4%
Cc1cccc2nc(CSCc3ccco3)cn12 | 40µM* | -3% | -28% | ? | ? | 20µM*
Cc1cccc(NC(=O)CN2C(=O)S/C(=C\c3ccc(O)c([N+](=O)[O-])c3)C2=O)c1 | ? | -1% | -15% | / | -8% | ?
O=C(O)c1cccc(-n2c(O)c(C=C3N=c4ccccc4=N3)sc2=S)c1 | 10% | -11% | -7% | -25% | -13% | ?
CO[C@@]1(NC(=O)Cc2cccs2)C(=O)N2C(C(=O)O)=C(COC(N)=O)CSC21 (some centres not stated) | / | -6% | 32µM* | / | / | /
O=C(O)COc1ccccc1/C=N/NC(=O)COc1ccc(-c2ccccc2)cc1 | ? | 5% | -1% | / | -7% | 50µM*
O=C(N/N=C/c1ccc([N+](=O)[O-])o1)c1cc(-c2ccncc2)nc2ccccc12 | ? | -8% | ? | -18% | ? | 89µM*
COc1cccc(OC)c1C(=O)Nc1ccccc1C(=O)N1CCCCCC1 | 13% | 24% | -1% | / | 14% | -13%
CCOC(=O)O[C@]1(C(=O)OCCl)CC[C@@H]2[C@H]3CCC4=CC(=O)C=C[C@]4(C)[C@@H]3[C@@H](O)C[C@@]21C | / | / | -2%[60.1 µM] | / | / | /
O=C(CNC(=O)c1ccc(-c2ccccc2)cc1)OCc1ccc(Br)cc1 | 1% | 4% | -2% | -13% | 110% | 22µM*
O=C(c1ccc(-n2cncn2)c([N+](=O)[O-])c1)N1CCN(S(=O)(=O)c2ccc(F)c(F)c2)CC1 | / | 45% | -3% | 6% | 3% | -11%
O=[N+]([O-])c1ccccc1S(=O)(=O)Oc1ccc(C(=S)N2CCOCC2)cc1 | 0% | -4% | -6% | -2% | -14% | -11%
COc1ccccc1-n1c(C)cc(/C=C2/C(=N)N3C(=NC2=O)SN=C3S(C)(=O)=O)c1C | -12% | -8% | -36% | / | -6% | 79µM*
CCc1ccccc1N(CC(=O)NCc1ccco1)C(=O)c1snc(C(N)=O)c1N | 50µM* | ? | -35% | -1% | ? | 20µM*
CN(CC(=O)O)c1ccc(/C=C/c2ccnc3ccccc23)cc1 | / | / | 6% | / | 32% | /
CCCn1c(C)nc2c(NCCCN(C)C)nc(C)nc21 | / | -3% | / | / | / | /
O=C(c1ccco1)N1CCC2(CCCN(Cc3ccncc3)C2)CC1 | / | 4% | -5%[60.1 µM] | / | / | /
COc1ccc(-n2c(=O)c3c4c(sc3n(Cc3cc(=O)n5c(C)cccc5n3)c2=O)CCC4)c(OC)c1 | -20% | / | -11% | / | 79µM* | ?
O=C(CSc1nncs1)NC(=O)NCc1ccco1 | ? | ? | -11% | -22% | ? | 2%
